Screening data from PubChem.
Sampled rows, rich in hits. Any-hit rate of the full collection: about 11%.
Tau fibril FP: inhibitors of human tau fibril formation. P10636. K18 P301L tau heparin fibrillization, Alexa594 FP, 6 h. Potency, µM (doses to about 57.7 µM), hits mostly inhibitors. hit rate 0.39% among 280,000; further: nearly all actives have a fitted effect of over 55% in size
Target sequence (P10636 561-689 P618L limits assumed): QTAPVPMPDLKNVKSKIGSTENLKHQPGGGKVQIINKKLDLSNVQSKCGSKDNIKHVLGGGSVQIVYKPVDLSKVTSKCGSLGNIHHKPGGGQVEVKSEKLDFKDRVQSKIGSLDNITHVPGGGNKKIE
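Compound effects on tau fibrillization are measured by Alexa 594 fluorescence polarization (ex 555, em 632 nm). K18 P301L tau is used at 15 uM with 0.24 uM labeled tracer, and 20 uM heparin induces aggregation over 6 hr at 37 C.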
G9a inh: blocks human histone lysine methyltransferase G9a. Potency, µM (top dose mostly 102 µM), usual class: inhibitors. G9a H3K9 monomethylation, AlphaScreen, 2 h. hit rate 8.8% among 350,000. AID 504332; further: nearly all actives have a fitted effect of over 75% in size
Target sequence (Q96KQ7 913-1193 limits assumed): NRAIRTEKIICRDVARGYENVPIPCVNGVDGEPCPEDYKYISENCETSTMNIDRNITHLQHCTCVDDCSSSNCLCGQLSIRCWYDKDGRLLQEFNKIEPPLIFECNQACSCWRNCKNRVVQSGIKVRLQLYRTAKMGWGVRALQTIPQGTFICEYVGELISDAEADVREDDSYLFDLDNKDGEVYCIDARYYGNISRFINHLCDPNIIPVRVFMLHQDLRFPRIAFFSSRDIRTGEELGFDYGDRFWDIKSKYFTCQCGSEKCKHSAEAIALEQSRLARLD
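Compounds were preincubated with 20 nM G9a for 15 min, after which biotinylated H3K9 peptide (500 nM) and SAM (20 uM) started a 2 h room-temperature reaction. Monomethylated product was quantified by antibody-based AlphaScreen chemiluminescence.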
Tau fluor counter: counter-screen for tau fibril formation inhibitors; Potency, µM (highest dose often 57.7 µM); tau K18 P301L Alexa594 fluorescence, heparin fibrillization; AID 1463; hit rate 0.93% among 280,000; further: nearly all actives have a fitted effect of over 55% in size
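Human tau K18 P301L (15 uM unlabeled, 0.24 uM Alexa 594-labeled) in 100 mM sodium acetate pH 7 with 20 uM heparin, 6 hr at 37 C. ThT 30 uM added, 1 hr ambient; Alexa 594 FP and total fluorescence read at 555/632 nm.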
Sfp PPTase inh: Sfp phosphopantetheinyl transferase inhibition; AID 1490; hit rate 3.5% among 310,000; Potency, µM, actives largely listed as inhibitors; Q9F4F7; Biochemical Sfp PPTase activity, qHTS;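 further: the enzyme is Sfp with the accession as filed and its product quenches rhodamine fluorescence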
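With Hepes-Na pH 7.6 buffer containing 10 mM MgCl2, Sfp (15 nM) modified BHQ-2-YbbR (12.5 uM) using rhodamine-CoA (5 uM). Two reads 30 minutes apart at 525/598 nm yielded each well's rate.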
Tau ThT inhib: inhibitors of human tau fibril formation, thioflavin T binding; P10636; recombinant tau K18 P301L (four-repeat tau fragment), heparin-induced fibrillization, ThT fluorescence; Potency, µM (titrated, usually from 57.4 µM), usual class: inhibitors; hit rate 2.1% among 270,000; AID 1460; further: nearly all actives have a fitted effect of over 55% in size
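Recombinant human tau K18 fragment […] carrying P301L, 15 uM unlabeled plus 0.24 uM Alexa 594-labeled, was fibrillized with 20 uM heparin in 100 mM sodium acetate pH 7 for 6 hr at 37 C; 30 uM ThT fluorescence read after 1 hr.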
Coupling enz: coupling enzyme interference in Giardia aldolase counter-screen. coupling enzyme system counterscreen, AmpLite Red fluorescence. activity change, negative = inhibition, % at 58.2 µM, hits read low. hit rate 0.67% among 290,000. AID 2472; in the data active means activity change below about -30%
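Final compound at 57.5 uM, incubated 10 min at RT with coupling enzyme reagent (glyceraldehyde-3-phosphate), then 20 min with substrate and AmpLite Red detection. Fluorescence read at 525/598 nm; tests interference with the coupling assay, not aldolase inhibition.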
Hits are given with their value; [ ] = another dose, or the depositor's remark. Unless noted, the call rests on the fitted dose curve; in most records, active means well fitted curve in the direction sought with a large enough effect; inconclusive means small, poorly fitted or top-dose-only effect, or another doubt; inactive means no such curve, though single readings can be large; an effect the other way counts as inactive or inconclusive.

C/C(=N\Nc1ccc(F)cc1)c1ccc(N2CCOCC2)c(F)c1 was read as G9a inh 28.2µM, Sfp PPTase inh inactive and Coupling enz inactive.
Screening CCN(CC)C(=O)Cn1cc(C(=O)C(=O)N2CCN(C)CC2)c2ccccc21 returned Sfp PPTase inh inactive and Coupling enz inactive.
`CCN(CC)CCN(Cc1cc2cc(C)ccc2[nH]c1=O)C(=S)Nc1ccccc1` gave Tau fibril FP inactive, G9a inh inconclusive, Tau fluor counter inactive, Sfp PPTase inh inactive, Tau ThT inhib inactive and Coupling enz inactive.
For O=C(/C=C/c1ccccc1Cl)c1ccc(O)cc1 the results were Tau fibril FP inactive, G9a inh inactive, Tau fluor counter inactive, Sfp PPTase inh inactive, Tau ThT inhib inconclusive and Coupling enz inactive.
For COc1ccc(NC(=O)Cn2c(SCc3ccc(C)cc3)nc3cccnc32)cc1OC the results were Tau fibril FP inactive, G9a inh inactive, Tau fluor counter inactive and Tau ThT inhib inconclusive.
Screening COc1ccc(CC(N)C(=O)N[C@H]2[C@@H](O)[C@H](n3cnc4c(N(C)C)ncnc43)O[C@@H]2CO)cc1 (stereo not given in full) returned Tau fibril FP inactive, G9a inh inactive, Tau fluor counter inactive, Sfp PPTase inh inactive, Tau ThT inhib inactive and Coupling enz inactive.
CCOc1ccc(CCNC(=O)c2nccnc2C(=O)O)cc1OCC was read as G9a inh 50µM, Sfp PPTase inh inactive and Coupling enz inactive.
Screening O=C(O)c1ccccc1C(=O)Nc1ccc(Oc2cccc3ccccc23)cc1 returned Tau fibril FP inactive, G9a inh 40µM, Tau fluor counter inactive, Sfp PPTase inh inactive, Tau ThT inhib inactive and Coupling enz inactive.
`CCc1ccc(NC(=O)CCn2cnc3ccccc3c2=O)cc1` gave Tau fibril FP inactive, G9a inh inactive, Tau fluor counter inactive and Tau ThT inhib inactive.
COC(=O)CSc1nnc(-c2ccccn2)n1Cc1ccco1 was read as Tau fibril FP inactive, G9a inh inconclusive, Tau fluor counter inactive, Sfp PPTase inh inactive, Tau ThT inhib inactive and Coupling enz inactive.
Screening COc1ccc(S(=O)(=O)N2CCN(C(=O)NCc3ccc(OC)c(OC)c3)CC2)cc1 returned G9a inh inactive, Sfp PPTase inh inactive and Coupling enz inactive.
`COCCCNCCOCCOc1c(OC)cccc1OC` gave Tau fibril FP inactive, G9a inh inactive, Tau fluor counter inactive, Sfp PPTase inh inactive, Tau ThT inhib inactive and Coupling enz inactive.
`CCCC(=O)Nc1ccc(C(=O)N/N=C/c2ccc([N+](=O)[O-])o2)cc1` gave Tau fibril FP inactive, G9a inh inactive, Tau fluor counter inactive, Sfp PPTase inh inactive, Tau ThT inhib 8.9µM and Coupling enz inactive.
Screening O=C1C(=C(O)c2ccccc2)C(=O)c2ccccc21 returned Tau fibril FP inconclusive, G9a inh inconclusive, Tau fluor counter inactive, Sfp PPTase inh inactive, Tau ThT inhib inconclusive and Coupling enz inactive.
`Cc1[nH]c2ccc(C(=O)NCCc3ccccc3Cl)cc2c1C` gave Tau fibril FP inconclusive, G9a inh inactive, Tau fluor counter inconclusive and Tau ThT inhib inconclusive.
Screening O=C(COc1ccc(/C=N/NC(=O)c2ccc(O)cc2)cc1)Nc1cccc([N+](=O)[O-])c1 returned Tau fibril FP inactive, G9a inh 28.2µM, Tau fluor counter inactive, Sfp PPTase inh inactive, Tau ThT inhib inconclusive and Coupling enz inactive.
`COc1ccc(Nc2nc(N3CCCCC3)c3ccccc3n2)cc1` gave Tau fibril FP inactive, G9a inh inconclusive, Tau fluor counter inconclusive, Sfp PPTase inh 50µM, Tau ThT inhib inconclusive and Coupling enz inactive.
O=C(O)CN1C(=O)/C(=C\c2cccc(OCc3ccc(Cl)cc3)c2)SC1=S was read as G9a inh 40µM, Sfp PPTase inh inconclusive and Coupling enz inactive.
For Cc1ccc(C(=O)Nc2ccc(C(=O)N/N=C/c3c[nH]c4ccccc34)cc2)cc1 the results were Tau fibril FP inactive, G9a inh inactive, Tau fluor counter 14.1µM[quencher], Sfp PPTase inh inactive, Tau ThT inhib 12.6µM and Coupling enz inactive.
Screening CN(C)c1cc(NC(=O)CNC(C)(C)C)c2ccccc2n1 returned Tau fibril FP inactive, Tau fluor counter inactive, Sfp PPTase inh 79µM and Coupling enz inactive.
CCOC(=O)C1=C(COC(=O)c2ccccc2OC)NC(=O)NC1C (stereo not given) was read as G9a inh 3.2µM.
O=C(CSc1nnc2scc(-c3ccc(Cl)cc3)n12)Nc1ccccc1F was read as Tau fibril FP inactive, G9a inh inactive, Tau fluor counter inactive and Tau ThT inhib inconclusive.
For Cc1cccc(N2CCN(C(=O)C3CCCN(S(=O)(=O)c4ccc5c(c4)oc(=O)n5C)C3)CC2)c1C (stereo not given) the results were Tau fibril FP inactive, G9a inh inactive, Tau fluor counter inactive and Tau ThT inhib inactive.
Screening O=C(O)CCC(=O)NNc1nc2ccccc2nc1-c1ccccc1 returned Tau fibril FP inactive, Tau fluor counter inactive, Sfp PPTase inh 56µM, Tau ThT inhib inactive and Coupling enz inactive.
Screening Cc1cc(OCCOCCN(C)C)ccc1Cl returned Tau fibril FP inactive, G9a inh inconclusive, Tau fluor counter inactive, Sfp PPTase inh inactive, Tau ThT inhib inactive and Coupling enz inactive.
O=C(Nc1ccc(OC(F)(F)F)cc1)C1CCCN(S(=O)(=O)c2cnc[nH]2)C1 (stereo not given) was read as Sfp PPTase inh inactive.
`O=C(O)/C=C/C(=O)Nc1ccc(OC(F)(F)Cl)cc1` gave Tau fibril FP inactive, G9a inh 44.7µM, Tau fluor counter inactive, Sfp PPTase inh inactive, Tau ThT inhib inactive and Coupling enz inactive.
`O=C(O)CCCNC(=O)/C=C/c1ccco1` gave Tau fibril FP inconclusive, Tau fluor counter inactive, Sfp PPTase inh 12.6µM, Tau ThT inhib inconclusive and Coupling enz inactive.
For CCSC1=NC2(CCCCC2)Nc2sc3c(c21)CCCC3 the results were Tau fibril FP inconclusive, G9a inh 4.5µM, Tau fluor counter inconclusive, Sfp PPTase inh 40µM, Tau ThT inhib 28µM and Coupling enz inactive.
Screening O=C(CSc1nnc(-c2cccnc2)n1Cc1ccco1)N1CCc2ccccc21 returned Tau fibril FP inactive, G9a inh inactive, Tau fluor counter inactive, Sfp PPTase inh 20µM, Tau ThT inhib inactive and Coupling enz inactive.
C#CC(CC)(CC)NC(=O)c1cc(S(=O)(=O)N2CCCCC2)ccc1N1CCOCC1 was read as G9a inh inactive.
